# Measurements taken from PMC8384837, “Expanding the binding specificity for RNA recognition by a PUF domain”.
# Substitutions are numbered along the chain they refer to.
# Experiments:
# Assay in all cases: yeast three-hybrid, YBZ-1, SC-Leu-His + 0.5 mM 3-AT, 4 days
# Details in all cases: tags: N-Gal4 AD-HA kept; label: inside an RPR1-promoter hybrid RNA with tandem MS2 sites; ssRNA
# PUM1 PUF domain R7-RSG = PUM1 PUF domain R7-RSG (Homo sapiens, UniProt Q14671 828-1176, S1079R;N1080S;E1083G)
# In short: (§1)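 The interaction score is the logarithmic change in variant frequency from input to selection. It uses log2, with a pseudocount of 1 for absent variants, and frequencies came from PCR-amplified, Illumina-sequenced repeat regions. The libraries were Pumilio-1 PUF domains randomized at the three base-contacting residues per repeat, co-expressed with matching RNA elements in strain YBZ-1 (LexA–MS2 coat fusion, HIS3 reporter). Plating lasted four days on SC-Leu (input) or SC-Leu-His + 0.5 mM 3-AT (selection).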
# PUM1 PUF domain R7-RSN = PUM1 PUF domain R7-RSN (Homo sapiens, UniProt Q14671 828-1176, S1079R;N1080S;E1083N)
# In short: as §1
# PUM1 PUF domain R5-RCI = PUM1 PUF domain R5-RCI (Homo sapiens, UniProt Q14671 828-1176, C1007R;R1008C;Q1011I)
# In short: as §1
# PUM1 PUF domain R5-RGP = PUM1 PUF domain R5-RGP (Homo sapiens, UniProt Q14671 828-1176, C1007R;R1008G;Q1011P)
# In short: as §1
# PUM1 PUF domain R5-FKR = PUM1 PUF domain R5-FKR (Homo sapiens, UniProt Q14671 828-1176, C1007F;R1008K;Q1011R)
# In short: as §1
# PUM1 PUF domain R5-KND = PUM1 PUF domain R5-KND (Homo sapiens, UniProt Q14671 828-1176, C1007K;R1008N;Q1011D)
# In short: as §1
# PUM1 PUF domain R3-SME = PUM1 PUF domain R3-SME (Homo sapiens, UniProt Q14671 828-1176, C935S;R936M;Q939E)
# In short: as §1
# PUM1 PUF domain R3-RNP = PUM1 PUF domain R3-RNP (Homo sapiens, UniProt Q14671 828-1176, C935R;R936N;Q939P)
# In short: as §1
# PUM1 PUF domain R2-QWW = PUM1 PUF domain R2-QWW (Homo sapiens, UniProt Q14671 828-1176, N899Q;Y900W;Q903W)
# In short: as §1
# PUM1 PUF domain R4-QRG = PUM1 PUF domain R4-QRG (Homo sapiens, UniProt Q14671 828-1176, N971Q;H972R;Q975G)
# In short: as §1
# PUM1 PUF domain R6-FYC = target: T1, PUM1 PUF domain R6-FYC (Homo sapiens, UniProt Q14671 828-1176, N1043F;Q1047C)
# T1 sequence: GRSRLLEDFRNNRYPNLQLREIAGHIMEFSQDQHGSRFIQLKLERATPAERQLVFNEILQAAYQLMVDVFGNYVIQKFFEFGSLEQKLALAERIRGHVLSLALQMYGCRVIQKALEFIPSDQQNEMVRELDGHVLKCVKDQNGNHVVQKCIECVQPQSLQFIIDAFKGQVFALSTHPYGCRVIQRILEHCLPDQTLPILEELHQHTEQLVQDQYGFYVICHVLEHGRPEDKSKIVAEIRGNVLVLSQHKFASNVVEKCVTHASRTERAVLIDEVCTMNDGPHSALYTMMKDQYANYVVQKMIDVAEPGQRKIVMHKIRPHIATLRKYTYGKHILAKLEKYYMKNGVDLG
# In short: as §1
# PUM1 PUF domain R8-LYG = PUM1 PUF domain R8-LYG (Homo sapiens, UniProt Q14671 828-1176, N1122L;Q1126G)
# In short: as §1
# PUM1 PUF domain R5-GFY = PUM1 PUF domain R5-GFY (Homo sapiens, UniProt Q14671 828-1176, C1007G;R1008F;Q1011Y)
# In short: as §1
# PUM1 PUF domain R6-TFR = target: T2, PUM1 PUF domain R6-TFR (Homo sapiens, UniProt Q14671 828-1176, N1043T;Y1044F;Q1047R)
# T2 sequence: T1 sequence with F216T, Y217F, C220R
# In short: as §1
# PUM1 PUF domain R6-VYG = target: T3, PUM1 PUF domain R6-VYG (Homo sapiens, UniProt Q14671 828-1176, N1043V;Q1047G)
# T3 sequence: T1 sequence with F216V, C220G
# In short: as §1
# PUM1 PUF domain R4-DYG = PUM1 PUF domain R4-DYG (Homo sapiens, UniProt Q14671 828-1176, N971D;H972Y;Q975G)
# In short: as §1
sequence,measurement,setting,value
GGCUAGAACUAGUGGAUCCCCCGGCGCCCGGCGGCUCGAGCCCGGGUAAGUCUAAAUAGUCUGCAUGCCGCCGGGCGCCAUGCCUGCAGGUCGACUCUAGAAAACAUG,binding signal,PUM1 PUF domain R7-RSG,0.33 log2 enrichment (interaction score)
same,binding signal,PUM1 PUF domain R7-RSN,1.34 log2 enrichment (interaction score)
GGCUAGAACUAGUGGAUCCCCCGGCGCCCGGCGGCUCGAGCCCGGGUAAGUGUCAAUAGUCUGCAUGCCGCCGGGCGCCAUGCCUGCAGGUCGACUCUAGAAAACAUG,binding signal,PUM1 PUF domain R5-RCI,2.64 log2 enrichment (interaction score)
same,binding signal,PUM1 PUF domain R5-RGP,2.99 log2 enrichment (interaction score)
same,binding signal,PUM1 PUF domain R5-FKR,3.62 log2 enrichment (interaction score)
same,binding signal,PUM1 PUF domain R5-KND,3.62 log2 enrichment (interaction score)
GGCUAGAACUAGUGGAUCCCCCGGCGCCCGGCGGCUCGAGCCCGGGUAAGUGUAAGUAGUCUGCAUGCCGCCGGGCGCCAUGCCUGCAGGUCGACUCUAGAAAACAUG,binding signal,PUM1 PUF domain R3-SME,3.43 log2 enrichment (interaction score)
GGCUAGAACUAGUGGAUCCCCCGGCGCCCGGCGGCUCGAGCCCGGGUAAGUGUAAUUAGUCUGCAUGCCGCCGGGCGCCAUGCCUGCAGGUCGACUCUAGAAAACAUG,binding signal,PUM1 PUF domain R3-RNP,4.2 log2 enrichment (interaction score)
GGCUAGAACUAGUGGAUCCCCCGGCGCCCGGCGGCUCGAGCCCGGGUAAGUGUAAAGAGUCUGCAUGCCGCCGGGCGCCAUGCCUGCAGGUCGACUCUAGAAAACAUG,binding signal,PUM1 PUF domain R2-QWW,5.58 log2 enrichment (interaction score)
GGCUAGAACUAGUGGAUCCCCCGGCGCCCGGCGGCUCGAGCCCGGGUAAGUGUAAAUAGUCUGCAUGCCGCCGGGCGCCAUGCCUGCAGGUCGACUCUAGAAAACAUG,binding signal,PUM1 PUF domain R4-QRG,3.75 log2 enrichment (interaction score)
same,binding signal,PUM1 PUF domain R6-FYC,3.33 log2 enrichment (interaction score)
same,binding signal,PUM1 PUF domain R8-LYG,0.62 log2 enrichment (interaction score)
same,binding signal,PUM1 PUF domain R5-GFY,3.55 log2 enrichment (interaction score)
same,binding signal,PUM1 PUF domain R6-TFR,5.59 log2 enrichment (interaction score)
same,binding signal,PUM1 PUF domain R6-VYG,1.61 log2 enrichment (interaction score)
same,binding signal,PUM1 PUF domain R4-DYG,6.38 log2 enrichment (interaction score)
GGCUAGAACUAGUGGAUCCCCCGGCGCCCGGCGGCUCGAGCCCGGGUAAGUGUAUAUAGUCUGCAUGCCGCCGGGCGCCAUGCCUGCAGGUCGACUCUAGAAAACAUG,binding signal,PUM1 PUF domain R4-DYG,6.59 log2 enrichment (interaction score)
